Laboratory results reported in PMC7862700, “An all-to-all approach to the identification of sequence-specific readers for epigenetic DNA modifications on cytosine”.

Assays:
Assay in all cases: DAPPL (digital affinity profiling via proximity ligation, sequencing); 10 mM Tris-HCl pH 7.5, 50 mM NaCl, 1 mM DTT, 4% glycerol, room temperature, 30 min; GST-TFs on glutathione beads, 16-mer random dsDNA library, 0.1% formaldehyde crosslink after washing; high values mean tight binding
FLI1 = target: T1, FLI1 (Homo sapiens, UniProt Q01543 1-452); conditions: protein: recombinant; tags: N-terminal GST; dsDNA, one strand shown
T1 sequence: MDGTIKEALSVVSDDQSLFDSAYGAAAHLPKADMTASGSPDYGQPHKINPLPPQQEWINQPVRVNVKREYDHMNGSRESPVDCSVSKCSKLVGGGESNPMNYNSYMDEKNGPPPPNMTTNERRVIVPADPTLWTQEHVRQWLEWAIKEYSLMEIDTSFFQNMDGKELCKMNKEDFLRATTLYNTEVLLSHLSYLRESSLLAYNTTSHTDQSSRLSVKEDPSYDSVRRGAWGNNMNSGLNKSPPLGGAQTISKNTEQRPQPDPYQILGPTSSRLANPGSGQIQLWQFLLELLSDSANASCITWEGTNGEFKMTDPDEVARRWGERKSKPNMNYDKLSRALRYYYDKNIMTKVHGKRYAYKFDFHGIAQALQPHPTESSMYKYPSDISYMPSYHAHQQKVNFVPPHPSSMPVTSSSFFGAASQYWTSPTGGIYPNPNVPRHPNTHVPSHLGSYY
Outline: (§1)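 Binding signal is given per hexamer as its read frequency for a factor divided by its frequency in the tag-only sample. GST-fused human transcription factors were expressed in yeast, captured on glutathione beads, barcoded with DNA and pooled with that sample, then incubated with 200 nmole of a 16-mer random double-stranded DNA library in Tris/NaCl/DTT/glycerol buffer for 30 min at room temperature. The pools were then washed, crosslinked, proximity-ligated, amplified by PCR and sequenced on an Illumina NextSeq500.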

ELK1 = target: T2, ELK1 (Homo sapiens, UniProt P19419 1-428); conditions: protein: recombinant; tags: N-terminal GST; dsDNA, one strand shown
T2 sequence: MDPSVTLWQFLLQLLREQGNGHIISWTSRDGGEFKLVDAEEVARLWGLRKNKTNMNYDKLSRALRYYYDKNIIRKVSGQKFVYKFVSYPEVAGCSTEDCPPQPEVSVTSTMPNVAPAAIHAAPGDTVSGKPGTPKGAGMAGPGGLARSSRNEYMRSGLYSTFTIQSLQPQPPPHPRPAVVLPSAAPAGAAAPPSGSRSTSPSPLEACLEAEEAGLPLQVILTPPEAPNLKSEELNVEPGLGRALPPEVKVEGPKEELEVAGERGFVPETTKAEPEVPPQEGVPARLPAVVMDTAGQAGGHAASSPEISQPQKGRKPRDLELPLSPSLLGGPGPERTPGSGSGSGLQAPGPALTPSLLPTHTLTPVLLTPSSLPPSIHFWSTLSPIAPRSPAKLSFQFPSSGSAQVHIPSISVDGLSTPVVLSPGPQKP
Outline: as §1

GABPA = target: T3, GABPA (Homo sapiens, UniProt Q06546 1-454); conditions: protein: recombinant; tags: N-terminal GST; dsDNA, one strand shown
T3 sequence: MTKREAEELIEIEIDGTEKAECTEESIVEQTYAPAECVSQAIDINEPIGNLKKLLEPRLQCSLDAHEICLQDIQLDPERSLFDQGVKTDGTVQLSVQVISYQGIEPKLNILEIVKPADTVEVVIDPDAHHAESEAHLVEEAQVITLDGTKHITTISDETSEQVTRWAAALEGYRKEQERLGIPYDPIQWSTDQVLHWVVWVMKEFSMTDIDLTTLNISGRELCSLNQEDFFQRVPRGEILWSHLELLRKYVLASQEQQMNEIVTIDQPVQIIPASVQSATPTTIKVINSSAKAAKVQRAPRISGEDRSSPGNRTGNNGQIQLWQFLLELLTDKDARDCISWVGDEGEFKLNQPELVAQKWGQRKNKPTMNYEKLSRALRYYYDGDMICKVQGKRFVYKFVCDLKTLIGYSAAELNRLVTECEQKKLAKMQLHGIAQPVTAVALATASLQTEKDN
Outline: as §1

ERG = target: T4, ERG (Homo sapiens, UniProt P11308 1-479); conditions: protein: recombinant; tags: N-terminal GST; dsDNA, one strand shown
T4 sequence: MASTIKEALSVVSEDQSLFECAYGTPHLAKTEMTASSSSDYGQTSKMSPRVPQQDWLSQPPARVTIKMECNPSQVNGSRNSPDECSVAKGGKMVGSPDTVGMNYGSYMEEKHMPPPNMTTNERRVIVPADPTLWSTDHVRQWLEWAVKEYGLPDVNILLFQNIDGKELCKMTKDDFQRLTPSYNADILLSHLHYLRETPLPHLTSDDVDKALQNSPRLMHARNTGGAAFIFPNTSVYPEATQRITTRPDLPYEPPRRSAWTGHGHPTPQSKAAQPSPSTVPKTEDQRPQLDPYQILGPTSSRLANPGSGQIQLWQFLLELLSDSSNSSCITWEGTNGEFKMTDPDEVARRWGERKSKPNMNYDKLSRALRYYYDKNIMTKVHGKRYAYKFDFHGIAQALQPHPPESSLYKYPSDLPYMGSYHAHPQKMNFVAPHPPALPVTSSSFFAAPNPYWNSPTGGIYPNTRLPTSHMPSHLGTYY
Outline: as §1

ELF1 = ELF1 (Homo sapiens, UniProt P32519 1-619); conditions: protein: recombinant; tags: N-terminal GST; dsDNA, one strand shown
Sequence of ELF1 (P32519 whole entry): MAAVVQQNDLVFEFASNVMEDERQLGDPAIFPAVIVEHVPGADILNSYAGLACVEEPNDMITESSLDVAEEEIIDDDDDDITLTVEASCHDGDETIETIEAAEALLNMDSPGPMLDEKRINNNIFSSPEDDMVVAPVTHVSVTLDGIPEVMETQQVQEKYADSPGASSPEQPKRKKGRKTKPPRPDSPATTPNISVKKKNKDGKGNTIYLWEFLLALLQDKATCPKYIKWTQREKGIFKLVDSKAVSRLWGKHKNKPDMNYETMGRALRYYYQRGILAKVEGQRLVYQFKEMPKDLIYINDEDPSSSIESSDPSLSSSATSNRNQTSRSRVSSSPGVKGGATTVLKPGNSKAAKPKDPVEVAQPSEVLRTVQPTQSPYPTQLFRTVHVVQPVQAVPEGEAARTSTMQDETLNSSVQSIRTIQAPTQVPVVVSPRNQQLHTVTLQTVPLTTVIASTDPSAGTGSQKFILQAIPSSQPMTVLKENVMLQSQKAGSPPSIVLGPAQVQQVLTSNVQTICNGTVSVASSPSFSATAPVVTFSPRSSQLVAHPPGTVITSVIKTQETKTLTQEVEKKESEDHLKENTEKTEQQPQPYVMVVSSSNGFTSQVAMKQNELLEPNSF
Outline: as §1

EHF = target: T5, EHF (Homo sapiens, UniProt Q9NZC4 1-300); conditions: protein: recombinant; tags: N-terminal GST; dsDNA, one strand shown
T5 sequence: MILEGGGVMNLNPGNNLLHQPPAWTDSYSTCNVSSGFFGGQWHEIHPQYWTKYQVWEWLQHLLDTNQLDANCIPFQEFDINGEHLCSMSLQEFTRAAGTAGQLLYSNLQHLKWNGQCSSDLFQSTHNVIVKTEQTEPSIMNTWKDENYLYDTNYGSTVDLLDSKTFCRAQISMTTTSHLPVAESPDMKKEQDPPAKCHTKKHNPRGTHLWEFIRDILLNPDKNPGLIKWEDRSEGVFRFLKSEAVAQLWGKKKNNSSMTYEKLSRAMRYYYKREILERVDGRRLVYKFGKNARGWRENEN
Outline: as §1

SPI1 = SPI1 (Homo sapiens, UniProt P17947 1-270); conditions: protein: recombinant; tags: N-terminal GST; dsDNA, one strand shown
Outline: as §1

SPIB = SPIB (Homo sapiens, UniProt Q01892 1-262); conditions: protein: recombinant; tags: N-terminal GST; dsDNA, one strand shown
Sequence of SPIB (Q01892 whole entry): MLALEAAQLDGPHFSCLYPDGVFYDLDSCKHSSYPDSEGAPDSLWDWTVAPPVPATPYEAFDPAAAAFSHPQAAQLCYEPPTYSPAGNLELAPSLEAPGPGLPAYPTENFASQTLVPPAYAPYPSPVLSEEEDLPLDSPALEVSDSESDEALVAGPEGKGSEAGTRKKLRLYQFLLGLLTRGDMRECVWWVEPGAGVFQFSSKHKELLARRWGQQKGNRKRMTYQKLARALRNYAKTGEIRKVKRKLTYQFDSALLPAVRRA
Outline: as §1

ELK3 = target: T6, ELK3 (Homo sapiens, UniProt P41970 1-407); conditions: protein: recombinant; tags: N-terminal GST; dsDNA, one strand shown
T6 sequence: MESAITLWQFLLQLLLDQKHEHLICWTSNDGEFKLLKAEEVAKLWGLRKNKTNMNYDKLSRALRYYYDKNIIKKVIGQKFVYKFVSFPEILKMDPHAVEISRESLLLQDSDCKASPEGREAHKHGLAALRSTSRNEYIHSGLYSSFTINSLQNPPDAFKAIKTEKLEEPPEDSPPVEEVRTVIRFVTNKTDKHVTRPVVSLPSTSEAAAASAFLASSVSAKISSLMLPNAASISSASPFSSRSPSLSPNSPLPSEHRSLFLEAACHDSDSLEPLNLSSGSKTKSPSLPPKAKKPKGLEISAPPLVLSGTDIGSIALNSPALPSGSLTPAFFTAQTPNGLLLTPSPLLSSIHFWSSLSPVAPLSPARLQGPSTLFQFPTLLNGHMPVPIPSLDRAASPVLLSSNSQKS
Outline: as §1

FEV = target: T7, FEV (Homo sapiens, UniProt Q99581 1-238); conditions: protein: recombinant; tags: N-terminal GST; dsDNA, one strand shown
T7 sequence: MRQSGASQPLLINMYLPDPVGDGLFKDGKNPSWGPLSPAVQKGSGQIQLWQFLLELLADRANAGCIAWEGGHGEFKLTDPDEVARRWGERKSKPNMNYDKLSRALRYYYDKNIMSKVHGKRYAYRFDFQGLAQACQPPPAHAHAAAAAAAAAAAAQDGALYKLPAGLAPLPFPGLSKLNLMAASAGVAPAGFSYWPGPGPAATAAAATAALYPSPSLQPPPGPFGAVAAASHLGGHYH
Outline: as §1

ETV5 = ETV5 (Homo sapiens, UniProt P41161 1-510); conditions: protein: recombinant; tags: N-terminal GST; dsDNA, one strand shown
Sequence of ETV5 (P41161 whole entry): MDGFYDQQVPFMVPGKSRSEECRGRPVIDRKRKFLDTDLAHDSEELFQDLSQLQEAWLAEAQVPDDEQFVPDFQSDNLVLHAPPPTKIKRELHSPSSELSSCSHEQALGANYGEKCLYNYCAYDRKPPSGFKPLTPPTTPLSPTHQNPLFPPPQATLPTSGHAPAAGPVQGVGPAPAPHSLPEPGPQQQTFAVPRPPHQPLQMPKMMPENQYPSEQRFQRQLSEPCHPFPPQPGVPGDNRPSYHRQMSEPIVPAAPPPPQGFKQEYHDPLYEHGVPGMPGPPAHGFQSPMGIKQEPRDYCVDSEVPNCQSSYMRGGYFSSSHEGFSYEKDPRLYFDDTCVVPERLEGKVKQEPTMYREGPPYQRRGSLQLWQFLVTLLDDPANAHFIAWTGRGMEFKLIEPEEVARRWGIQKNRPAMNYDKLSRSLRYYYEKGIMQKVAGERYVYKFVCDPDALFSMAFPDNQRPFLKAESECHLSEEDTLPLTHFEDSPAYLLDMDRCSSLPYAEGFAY
Outline: as §1

HSF1 = HSF1 (Homo sapiens, UniProt Q00613 1-529); conditions: protein: recombinant; tags: N-terminal GST; chain copies: 3; dsDNA, one strand shown
Sequence of HSF1 (Q00613 whole entry): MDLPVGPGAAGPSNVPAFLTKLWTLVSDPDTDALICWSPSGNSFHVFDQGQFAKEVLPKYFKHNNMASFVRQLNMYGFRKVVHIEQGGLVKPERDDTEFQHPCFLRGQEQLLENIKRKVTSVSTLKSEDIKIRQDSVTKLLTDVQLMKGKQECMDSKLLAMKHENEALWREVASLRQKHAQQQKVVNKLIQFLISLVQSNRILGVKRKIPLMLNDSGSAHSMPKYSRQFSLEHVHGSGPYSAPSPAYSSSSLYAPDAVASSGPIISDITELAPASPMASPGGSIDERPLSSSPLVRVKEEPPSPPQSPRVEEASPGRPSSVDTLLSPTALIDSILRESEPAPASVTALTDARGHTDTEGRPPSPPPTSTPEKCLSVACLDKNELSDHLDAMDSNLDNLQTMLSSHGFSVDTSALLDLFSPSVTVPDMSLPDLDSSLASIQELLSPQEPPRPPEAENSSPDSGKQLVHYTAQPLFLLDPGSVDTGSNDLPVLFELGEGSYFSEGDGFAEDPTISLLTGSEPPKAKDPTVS
Outline: as §1

SPIC = target: T8, SPIC (Homo sapiens, UniProt Q8N5J4 1-248); conditions: protein: recombinant; tags: N-terminal GST; dsDNA, one strand shown
T8 sequence: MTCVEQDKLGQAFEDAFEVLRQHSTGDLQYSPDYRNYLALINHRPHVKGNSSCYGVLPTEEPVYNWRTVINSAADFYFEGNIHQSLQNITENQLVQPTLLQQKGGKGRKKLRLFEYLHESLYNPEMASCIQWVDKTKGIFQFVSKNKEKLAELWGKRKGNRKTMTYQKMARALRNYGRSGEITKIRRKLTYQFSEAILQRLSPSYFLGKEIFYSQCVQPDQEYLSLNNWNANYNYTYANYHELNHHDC
Outline: as §1

ELF4 = ELF4 (Homo sapiens, UniProt Q99607 1-663); conditions: protein: recombinant; tags: N-terminal GST; dsDNA, one strand shown
Sequence of ELF4 (Q99607 whole entry): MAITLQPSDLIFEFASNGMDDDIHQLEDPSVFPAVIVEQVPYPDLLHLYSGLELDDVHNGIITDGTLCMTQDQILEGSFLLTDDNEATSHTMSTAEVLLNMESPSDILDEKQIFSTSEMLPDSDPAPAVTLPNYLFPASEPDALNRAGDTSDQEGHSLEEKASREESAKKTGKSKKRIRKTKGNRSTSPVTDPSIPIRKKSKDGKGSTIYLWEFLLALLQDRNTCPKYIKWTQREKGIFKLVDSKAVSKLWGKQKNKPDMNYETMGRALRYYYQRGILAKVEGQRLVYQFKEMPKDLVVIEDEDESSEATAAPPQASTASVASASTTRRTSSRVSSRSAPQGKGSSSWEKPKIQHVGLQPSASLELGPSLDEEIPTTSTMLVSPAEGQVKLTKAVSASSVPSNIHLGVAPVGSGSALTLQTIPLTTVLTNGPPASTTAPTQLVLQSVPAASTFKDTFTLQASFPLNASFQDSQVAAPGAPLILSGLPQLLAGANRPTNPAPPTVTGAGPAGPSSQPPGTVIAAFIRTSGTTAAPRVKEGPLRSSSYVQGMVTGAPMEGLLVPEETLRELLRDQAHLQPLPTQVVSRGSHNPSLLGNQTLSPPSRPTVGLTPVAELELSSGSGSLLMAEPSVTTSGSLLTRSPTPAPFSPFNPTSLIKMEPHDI
Outline: as §1

ELK4 = target: T9, ELK4 (Homo sapiens, UniProt P28324-2 1-405); conditions: protein: recombinant; tags: N-terminal GST; dsDNA, one strand shown
T9 sequence: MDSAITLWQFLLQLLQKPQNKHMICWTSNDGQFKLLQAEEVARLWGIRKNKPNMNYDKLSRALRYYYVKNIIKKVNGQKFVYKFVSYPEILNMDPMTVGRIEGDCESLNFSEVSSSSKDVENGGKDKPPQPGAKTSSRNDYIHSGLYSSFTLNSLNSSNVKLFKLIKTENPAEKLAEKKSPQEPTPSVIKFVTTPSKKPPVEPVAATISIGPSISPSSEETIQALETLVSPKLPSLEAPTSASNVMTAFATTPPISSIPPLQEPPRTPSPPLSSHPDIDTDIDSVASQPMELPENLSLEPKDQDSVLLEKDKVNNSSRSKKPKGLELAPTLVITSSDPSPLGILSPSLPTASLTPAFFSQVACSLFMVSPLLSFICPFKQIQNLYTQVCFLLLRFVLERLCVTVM
Outline: as §1

ETV2 = target: T10, ETV2 (Homo sapiens, UniProt O00321 1-342); conditions: protein: recombinant; tags: N-terminal GST; dsDNA, one strand shown
T10 sequence: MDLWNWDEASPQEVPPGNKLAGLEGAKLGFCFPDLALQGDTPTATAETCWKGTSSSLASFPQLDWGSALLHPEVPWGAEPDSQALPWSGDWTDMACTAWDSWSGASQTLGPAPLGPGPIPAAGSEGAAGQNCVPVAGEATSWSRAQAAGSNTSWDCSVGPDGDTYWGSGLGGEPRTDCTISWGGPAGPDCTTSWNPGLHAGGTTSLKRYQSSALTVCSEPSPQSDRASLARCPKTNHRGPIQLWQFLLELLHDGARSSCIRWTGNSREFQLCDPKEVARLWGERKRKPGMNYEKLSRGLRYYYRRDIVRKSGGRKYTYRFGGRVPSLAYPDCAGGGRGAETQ
Outline: as §1

ELF3 = target: T11, ELF3 (Homo sapiens, UniProt P78545 1-371); conditions: protein: recombinant; tags: N-terminal GST; dsDNA, one strand shown
T11 sequence: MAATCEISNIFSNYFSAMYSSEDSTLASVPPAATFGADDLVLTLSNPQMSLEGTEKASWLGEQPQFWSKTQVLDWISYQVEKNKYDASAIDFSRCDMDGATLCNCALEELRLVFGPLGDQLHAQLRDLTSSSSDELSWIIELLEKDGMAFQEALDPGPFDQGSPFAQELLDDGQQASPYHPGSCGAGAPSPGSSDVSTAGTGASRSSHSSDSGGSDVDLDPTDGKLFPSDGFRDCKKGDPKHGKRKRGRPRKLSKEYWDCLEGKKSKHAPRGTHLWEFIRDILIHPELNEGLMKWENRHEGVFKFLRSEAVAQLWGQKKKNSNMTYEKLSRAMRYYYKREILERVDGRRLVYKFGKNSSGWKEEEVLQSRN
Outline: as §1

CRX = CRX (Homo sapiens, UniProt O43186 1-299); conditions: protein: recombinant; tags: N-terminal GST; dsDNA, one strand shown
Sequence of CRX (O43186 whole entry): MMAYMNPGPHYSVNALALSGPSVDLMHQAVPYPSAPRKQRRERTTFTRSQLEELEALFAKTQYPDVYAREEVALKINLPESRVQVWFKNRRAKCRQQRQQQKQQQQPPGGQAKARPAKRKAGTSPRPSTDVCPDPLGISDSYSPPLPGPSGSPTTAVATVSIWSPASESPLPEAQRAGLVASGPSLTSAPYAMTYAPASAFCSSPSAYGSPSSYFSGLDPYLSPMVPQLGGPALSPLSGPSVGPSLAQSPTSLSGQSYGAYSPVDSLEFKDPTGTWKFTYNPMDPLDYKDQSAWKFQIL
Outline: as §1

ETV1 = ETV1 (Homo sapiens, UniProt P50549 1-477); conditions: protein: recombinant; tags: N-terminal GST; dsDNA, one strand shown
Sequence of ETV1 (P50549 whole entry): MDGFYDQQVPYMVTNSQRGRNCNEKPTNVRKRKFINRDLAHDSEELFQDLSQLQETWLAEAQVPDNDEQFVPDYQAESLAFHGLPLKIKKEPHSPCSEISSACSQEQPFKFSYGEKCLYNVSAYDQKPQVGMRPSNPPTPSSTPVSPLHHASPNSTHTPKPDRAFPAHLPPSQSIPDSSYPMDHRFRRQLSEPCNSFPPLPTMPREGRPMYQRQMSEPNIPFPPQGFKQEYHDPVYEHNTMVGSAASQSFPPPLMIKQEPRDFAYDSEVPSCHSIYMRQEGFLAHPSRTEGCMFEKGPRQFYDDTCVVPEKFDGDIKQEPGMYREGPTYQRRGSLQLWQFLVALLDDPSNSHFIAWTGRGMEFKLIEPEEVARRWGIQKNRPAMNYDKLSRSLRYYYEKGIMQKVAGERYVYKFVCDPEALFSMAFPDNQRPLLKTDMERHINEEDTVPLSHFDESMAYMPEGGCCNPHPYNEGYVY
Outline: as §1

Sequence: CTACAC
- binding signal (FLI1): 1.3 fold enrichment (6-mer frequency, TF over GST control)
- binding signal (ELK1): 1.27 fold enrichment (6-mer frequency, TF over GST control)
- binding signal (GABPA): 1.34 fold enrichment (6-mer frequency, TF over GST control)
- binding signal (ERG): 1.34 fold enrichment (6-mer frequency, TF over GST control)
- binding signal (ELF1): 1.33 fold enrichment (6-mer frequency, TF over GST control)
- binding signal (EHF): 1.36 fold enrichment (6-mer frequency, TF over GST control)
- binding signal (SPI1): 1.21 fold enrichment (6-mer frequency, TF over GST control)
- binding signal (SPIB): 1.33 fold enrichment (6-mer frequency, TF over GST control)
- binding signal (ELK3): 1.27 fold enrichment (6-mer frequency, TF over GST control)
- binding signal (FEV): 1.27 fold enrichment (6-mer frequency, TF over GST control)
- binding signal (ETV5): 1.26 fold enrichment (6-mer frequency, TF over GST control)
- binding signal (HSF1): 1.11 fold enrichment (6-mer frequency, TF over GST control)
- binding signal (SPIC): 1.32 fold enrichment (6-mer frequency, TF over GST control)
- binding signal (ELF4): 1.17 fold enrichment (6-mer frequency, TF over GST control)
- binding signal (ELK4): 1.23 fold enrichment (6-mer frequency, TF over GST control)
- binding signal (ETV2): 1.19 fold enrichment (6-mer frequency, TF over GST control)
- binding signal (ELF3): 1.39 fold enrichment (6-mer frequency, TF over GST control)
- binding signal (CRX): 1.05 fold enrichment (6-mer frequency, TF over GST control)
- binding signal (ETV1): 1.28 fold enrichment (6-mer frequency, TF over GST control)
